Hits are enriched below; roughly 6.9% of the tested compounds scored in any of these assays.
L3MBTL1 inh = blocks human L3MBTL1 | Q9Y468 | actives 0.66% (n = 230,000) | Potency, µM (series often up to 57.1 µM), actives largely listed as inhibitors | AlphaScreen L3MBTL1–H3K9me1 peptide binding; also: nearly all actives have a fitted effect of over 60% in size
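Read-out is AlphaScreen signal from streptavidin donor and nickel chelate acceptor beads (10 ug/mL final each) bridging L3MBTL1 (50 nM) and biotinylated K9-monomethylated H3(1-15) peptide (75 nM), after 30 min compound exposure at room temperature.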
BAZ2B block = inhibitors of human BAZ2B bromodomain; Q9UIF8; AlphaScreen BAZ2B-H3K14Ac peptide displacement; Potency, µM (top dose mostly 114 µM), most hits filed as inhibitors; actives 4.4% (n = 360,000); AID 504333; also: nearly all actives have a fitted effect of over 60% in size
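Compounds, titrated to a top concentration of 110 uM, were incubated 30 min at room temperature with preformed BAZ2B/acetyl-K14 H3 peptide complex (50 nM each). Proximity signal was measured by AlphaScreen after 20 min with beads.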
HP1b chromo inh = blocks HP1-beta chromodomain binding to methylated histone tails. P83916. AlphaScreen HP1-beta / biotin-H3K9me3 peptide binding. Potency, µM (highest dose often 114 µM), most hits filed as inhibitors. actives 0.56% (n = 390,000); also: nearly all actives have a fitted effect of over 70% in size
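Compound inhibition of the preformed complex between 50 nM HP1-beta and 50 nM biotinylated H3K9me3 peptide was read by AlphaScreen. Buffer was PBS pH 7.4 with 0.01% Tween-20. Incubations ran 30 min at room temperature, with 10 ug/mL donor/acceptor beads.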
PLK1 PBD block = PLK1 (human) polo-box domain binding inhibition; AID 720504; actives 2.8% (n = 360,000); Plk1 PBD binding of FITC phosphopeptide, fluorescence polarization; Potency, µM, usual class: inhibitors; also: series mostly up to about 57 µM; nearly all actives have a fitted effect of over 65% in size
Target sequence (P53350 whole entry, looked up, the tested form may be a part): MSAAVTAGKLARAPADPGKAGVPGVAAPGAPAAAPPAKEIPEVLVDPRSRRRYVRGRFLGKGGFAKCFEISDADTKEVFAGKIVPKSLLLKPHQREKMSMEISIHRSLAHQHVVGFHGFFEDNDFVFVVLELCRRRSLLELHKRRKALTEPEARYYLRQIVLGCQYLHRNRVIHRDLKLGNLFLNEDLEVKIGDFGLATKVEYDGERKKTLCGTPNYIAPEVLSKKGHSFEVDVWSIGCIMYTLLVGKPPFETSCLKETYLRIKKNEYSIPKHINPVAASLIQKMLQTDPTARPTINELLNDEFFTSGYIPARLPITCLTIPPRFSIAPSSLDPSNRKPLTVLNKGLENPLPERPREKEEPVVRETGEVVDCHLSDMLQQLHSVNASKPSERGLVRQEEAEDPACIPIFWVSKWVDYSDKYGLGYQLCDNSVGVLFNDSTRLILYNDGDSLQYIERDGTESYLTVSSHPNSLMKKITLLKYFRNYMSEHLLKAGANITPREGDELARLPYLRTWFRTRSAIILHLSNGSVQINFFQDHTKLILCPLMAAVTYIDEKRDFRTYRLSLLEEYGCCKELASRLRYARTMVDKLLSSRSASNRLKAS
JMJD2A Tudor = blocks the human JMJD2A Tudor domain; AlphaScreen JMJD2A-Tudor / H3K4me3 peptide binding; Potency, µM (highest dose often 114 µM), actives largely listed as inhibitors; actives 4.4% (n = 390,000); AID 504339; also: nearly all actives have a fitted effect of over 50% in size
VDR inh = inhibitors of human vitamin D receptor | VDR-SRC2-3 peptide fluorescence polarization, 2 h | Potency, µM, most hits filed as inhibitors | P11473 | AID 504847 | actives 0.93% (n = 400,000)
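After 23 nl compound addition and a short centrifugation, plates sat for 2 hours at ambient temperature; polarization of fluorescence then indicated loss of VDR binding to peptide SRC2-3.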
Large screens that a line does not name were inactive. Calls follow the shape of the dose curve; as a rule, active = well fitted curve in the direction sought with a large enough effect; inconclusive = small, poorly fitted or top-dose-only effect, or another doubt; inactive = no such curve, though single readings can be large; an effect the other way counts as inactive or inconclusive.

Cc1nc2nc(C(F)(F)F)[nH]n2c(=O)c1Cc1ccccc1	none (no result: L3MBTL1 inh, PLK1 PBD block)
O=C(NCc1ccccc1Cl)C1CCN(S(=O)(=O)Cc2ccccc2)CC1	none (no result: L3MBTL1 inh, PLK1 PBD block)
Cc1csc(NC(=O)CNS(=O)(=O)c2cccs2)n1	JMJD2A Tudor 8.9µM
CC(=O)Oc1oc(-c2ccccc2)nc1/C=N/c1ccccn1	PLK1 PBD block 9.5µM, VDR inh 22µM
O=C(Nc1ccc(S(=O)(=O)Nc2nccs2)cc1)c1nn(-c2ccccc2)ccc1=O	BAZ2B block inconclusive, PLK1 PBD block inconclusive (no result: L3MBTL1 inh)
CC(C)CN(CC(C)C)S(=O)(=O)N1CCC(C(=O)NCc2cccnc2)CC1	PLK1 PBD block 27µM (no result: L3MBTL1 inh)
COc1ccc(Nc2ccc(OC)cc2)cc1	L3MBTL1 inh 15.8µM, BAZ2B block 20µM, HP1b chromo inh 39.8µM, JMJD2A Tudor 50.1µM
Cc1ccc(C2/C(=C(/O)c3cnn(-c4ccccc4)c3C)C(=O)C(=O)N2CCCN2CCOCC2)o1 (stereo not drawn)	BAZ2B block 79µM (no result: L3MBTL1 inh, HP1b chromo inh, PLK1 PBD block, JMJD2A Tudor, VDR inh)
O=C(O)c1cccc(-n2cccc2/C=C2/SC(=O)N(CC(=O)N3CCCC3)C2=O)c1	BAZ2B block 50µM, HP1b chromo inh inconclusive, PLK1 PBD block inconclusive, JMJD2A Tudor 40µM (no result: L3MBTL1 inh)
COc1ccc(C(=O)COC(=O)c2ccc(OC)c(OC)c2)cc1OC	none (no result: L3MBTL1 inh)
CCn1c(SCC#N)nc2c(c1=O)C1(CCCC1)Cc1ccccc1-2	none
CCN(CC)S(=O)(=O)c1cc(NC(=O)Cn2ncc(Cl)c(Cl)c2=O)ccc1C	L3MBTL1 inh 18µM
O=[N+]([O-])c1ccc(C2=NN(c3ccccc3)C(c3ccco3)C2)cc1 (stereo not drawn)	L3MBTL1 inh inconclusive, HP1b chromo inh inconclusive, JMJD2A Tudor inconclusive
CC1CN(C2CCN(S(=O)(=O)c3ccc4ccccc4c3)CC2)CC(C)O1 (stereo not drawn)	BAZ2B block 45µM, HP1b chromo inh inconclusive, JMJD2A Tudor inconclusive
CCSc1n[nH]c2nc3c(c(=O)n12)C1(CCCCC1)Cc1ccccc1-3	PLK1 PBD block 13µM, VDR inh inconclusive
Cc1nc2ncnn2c(N2CCN(C(=O)Cc3cccs3)CC2)c1C	BAZ2B block 50µM, JMJD2A Tudor inconclusive (no result: L3MBTL1 inh)
O=C1NC(=S)N/C1=C\c1ccccc1OCc1ccc(C(=O)O)cc1	JMJD2A Tudor 79µM
Cc1sc2ncnc(NCC(c3ccco3)N(C)C)c2c1C (stereo not drawn)	HP1b chromo inh inconclusive, JMJD2A Tudor 1.58µM
CC(=O)c1cccc(NC(=O)CCS(=O)(=O)c2ccc3c(c2)n(C)c(=O)c(=O)n3C)c1	none (no result: L3MBTL1 inh, PLK1 PBD block)
COCCCNC(=O)Cn1c(=O)n(Cc2ccc(C(=O)NCc3ccc(C)cc3)cc2)c(=O)c2ccccc21	none (no result: L3MBTL1 inh, PLK1 PBD block)
CCOC(=O)Cc1csc(-n2sc3ccccc3c2=O)n1	BAZ2B block 5µM, HP1b chromo inh inconclusive, PLK1 PBD block 3µM, JMJD2A Tudor 18µM, VDR inh 16µM (no result: L3MBTL1 inh)
Cc1nnc(SCC(=O)c2ccc(C(C)C)cc2)s1	none
Cc1ccc(C(C)(C)c2ccc(C)cc2)cc1	none (no result: L3MBTL1 inh, BAZ2B block, HP1b chromo inh, PLK1 PBD block, JMJD2A Tudor)
CCOC(=O)c1ccc(NC(=O)C2=C(C)Nc3nc(SCc4ccc(Cl)cc4)nn3C2c2ccc(OC)cc2)cc1 (stereo not drawn)	none (no result: L3MBTL1 inh, PLK1 PBD block)
COc1ccc(NC(=O)/C=C/c2cc(Br)ccc2OC)cc1	none
Cc1cccc(Nc2nc(N)c([N+](=O)[O-])c(N3CCN(C)CC3)n2)c1	none
NC(=S)N=Nc1c(O)n(CCCl)c2ccc(Br)cc12	BAZ2B block inconclusive
S=c1[nH]nc(-c2cccc(Cl)c2)n1/N=C/c1ccc(-c2ccccc2Br)o1	none
COc1ccc(-n2nc(C(=O)O)c3csc(N)c3c2=O)cc1	JMJD2A Tudor 79µM (no result: L3MBTL1 inh, BAZ2B block, HP1b chromo inh, PLK1 PBD block, VDR inh)
Cc1ccc(S(=O)(=O)NCc2cccnc2)cc1C(=O)NC1CCCCC1	none

Screens: PubChem BioAssay, National Center for Advancing Translational Sciences (NCATS)
